A selection: hits, their analogues and other compounds. The true share with any hit is near 2.9%.
FAS-TE inh: blocks the thioesterase domain of human fatty acid synthase. P49327. inhibition, % at 15 µM. actives 0.67% (n = 360,000). AID 602261. recombinant FAS-TE, OMFH fluorogenic substrate, fluorescence endpoint;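 active means compounds whose normalised, plate-corrected inhibition of enzyme fluorescence in the single-dose primary screen is 50% or more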;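 further: 0% = DMSO with enzyme and 100% = substrate without enzyme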
FXN GAA850 act: activators of GAA850 frataxin (FXN) promoter; HEK293 lucGAA850 FXN promoter luciferase reporter, 24 h; percent of 10 µM SAHA response; actives 0.56% (n = 360,000); activation, % at 6 µM;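 active means activation above the average of all compounds screened plus 3 SD, cutoff fixed separately per campaign, cut at about 7.5% in these data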;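 further: 0% = DMSO wells and 100% = 10 µM SAHA wells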
KLK7 zymogen act: activates the human kallikrein-7 zymogen | activation, % at 7 µM | AID 652039 | purified proKLK7, EDANS-DABCYL substrate fluorescence; 100% is mature enzyme control, 0% vehicle | P49862 | actives 0.9% (n = 370,000);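 active means activation above the mean of all tested compounds plus 3 SD, computed per campaign excluding outliers beyond control limits, cut at about 13% in these data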
SMARCA2 activ: activators of SMARCA2 function; MG213 cells, MMTV-luciferase reporter, dexamethasone, overnight; activation, % at 9.1 µM; actives 1% (n = 370,000); AID 652017; in the data active means activation above about 7.8%;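 further: 0% = vehicle wells and 100% = reference activator wells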
proKLK7 act conf: confirmation of human kallikrein-7 zymogen activators; shares compounds with KLK7 zymogen act; purified proKLK7, EDANS-DABCYL substrate fluorescence; scaled: vehicle 0, mature enzyme 100; activation, % at 7 µM; actives 68% (n = 3,200); AID 686949;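 active means activation, as change over the incubation, above the mean of all tested compounds plus 3 SD, cut at about 13% in these data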
EDANS-DABCYL int: counter-screen for kallikrein-7 activators: EDANS-DABCYL optical interference; shares compounds with KLK7 zymogen act; EDANS-DABCYL substrate fluorescence interference, no enzyme, 4 h; solvent 0%, active enzyme control 100%; activation, % at 7 µM; actives 80% (n = 3,200);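 active means activation above the all-compound mean plus 3 SD, ignoring values outside control-based bounds, cut at about 4.8% in these data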;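 further: value is the 4 h activation minus the activation read at time zero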
EDANS interf: optically interferes with EDANS-DABCYL fluorescence, kallikrein-7 activator counter-screen. EC50, µM. AID 720493. EDANS-DABCYL peptide fluorescence interference, no enzyme. shares compounds with KLK7 zymogen act. actives 20% (n = 250);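 active means compounds that raise the fluorescence signal in this interference counterscreen, with EC50 at or below 10 µM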;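 further: intact quenched peptide substrate alone read at 355 nm excitation and 520 nm emission; signal is fluorescence gain from T0 to T4 after four hours at room temperature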
An asterisk follows results filed as active; nt = not tested or not shown.

SMILES	FAS-TE inh	FXN GAA850 act	KLK7 zymogen act	SMARCA2 activ	proKLK7 act conf	EDANS-DABCYL int	others
N#Cc1cc2cc3c(cc2nc1N1CCOCC1)OCO3	-4	-2	18*	-2	114*	123*
CCOCc1nnc(NC(=O)c2cc(C(=O)OC)cc([N+](=O)[O-])c2)s1	11	0	0	-2	nt	nt
NC1=NC(=Nc2ccc(Br)cc2)c2ccccc21	-23	-2	0	4	nt	nt
COC(=O)CSc1nnc2cc(C)c3ccccc3n12	-7	1	3	2	nt	nt
O=Cc1cn(-c2ccccc2)nc1-c1cc2cc(O)ccc2oc1=O	-6	1	197*	-1	561*	549*
OCCNc1c2ccccc2nc2c(F)c(F)c(F)c(F)c12	-4	5	18*	6	19*	8.6*	EDANS interf=>69
O=C1c2ccccc2-c2nc3ccccc3cc21	-1	6	-2	4	nt	nt
CCN(CC)S(=O)(=O)c1cc(NC(=O)C(C)N2CCN(Cc3ccc4c(c3)OCO4)CC2)ccc1C (centres undefined)	8	-4	-1	-3	nt	nt
COC(=O)Cn1c2ccccc2c(=O)n1C(C)CBr (centres undefined)	-10	nt	67*	-1	62*	55*
Cc1noc(C)c1NC(=O)N(C)C[C@H]1Oc2c(NS(=O)(=O)c3cccs3)cccc2C(=O)N([C@H](C)CO)C[C@@H]1C	-5	0	0	-1	nt	nt
COc1ccc(NC(=O)NNC(=O)CCc2ccc(O)c(O)c2)cc1OC	-6	-1	24*	0	27*	24*
COc1ccc(-c2cc(=O)c3cccc(CC(=O)O)c3o2)cc1	nt	nt	79*	-1	83*	81*
CN(C)C(=O)CCc1ccc2c3c([nH]c2c1)[C@]1(CCc2ccccc2)[C@@H](C(=O)N2CCCCC2)C[C@H](CC(=O)NCc2cccc(C(F)(F)F)c2)C(=O)N1CC3	15	2	0	-2	nt	nt
COc1ccc([N+](=O)[O-])cc1NC(=S)Nc1ccccc1	24	3	0	0	nt	nt
CCOC(=O)c1c(CN2CCOCC2)n(-c2ccccc2)c2cc(Br)c(O)c(CN(C)C)c12	-18	1	0	0	nt	nt
Cc1coc2c1c(C)cc1oc(=O)c(CC(=O)N[C@H](C(=O)O)C(C)C)c(C)c12	3	3	23*	-1	29*	37*
CCOC(=O)C1=C(CSc2nc(-c3ccccc3)ccc2C#N)OC(N)=C(C#N)C1c1cccnc1 (centres undefined)	-13	5	382*	7	384*	347*
C[C@H](NC(=O)c1cc2c(cn1)[nH]c1ccccc12)C(=O)O	-2	2	18*	0	9	7.4*
O=C(CN1c2cccc3cccc(c23)S1(=O)=O)N1CCCCC1	-6	2	15*	-1	12	13*
COc1ccc(-n2nc(C(=O)N(C)C3CCCCC3)c3ccccc3c2=O)c(OC)c1	-2	1	-1	-2	nt	nt
CCc1cc(=O)oc2c(CNCc3c(F)cccc3Cl)c(O)ccc12	-2	1	30*	-1	41*	57*
COCCn1c(=O)[nH]c2cc(C(=O)OC)ccc2c1=O	-6	0	-16	-2	nt	nt
Cc1c(CC(=O)NCC(=O)NCC(=O)N[C@@H](Cc2ccccc2)C(=O)O)c(=O)oc2c(C)c(O)ccc12	5	-3	72*	2	61*	74*
Cc1cc(=O)n2ccccc2c1C#N	7	2	48*	1	70*	70*
CCOc1ccc(CN(C)C(=O)c2cc3ccccc3o2)cc1OC	-2	5	1	-1	nt	nt
SMILES	FAS-TE inh	FXN GAA850 act	KLK7 zymogen act	SMARCA2 activ	proKLK7 act conf	EDANS-DABCYL int	others
C=CCN1C(=O)C(CC(=O)O)S/C1=N/N=C/c1ccc(N(CC)CC)cc1 (centres undefined)	-1	0	1	-3	nt	nt
COc1ccccc1-c1nnc(SC2CCc3ccccc3NC2=O)s1 (centres undefined)	18	0	13*	-2	-4	6.3*
CCOC(=O)c1c(NC(=S)Nc2ccc(Cl)cc2)sc2c1CCN(C)C2	-14	1	18*	0	20*	21*
C[C@H](O)[C@@H]1C(=O)N2CCc3c([nH]c4ccccc34)[C@@H]2C[C@@H]1N(C)C(=O)NC1CCCCC1	-5	-3	36*	-1	26*	21*	EDANS interf=8.4*
COc1ccccc1NC(=O)COC(=O)c1[nH]c(=O)[nH]c(=O)c1N	-8	-1	84*	-3	120*	121*
COc1ccc(C(C)=O)cc1CC1(C)C(=O)Nc2ccc(OC(F)(F)F)cc21 (centres undefined)	2	-1	0	-2	nt	nt
COc1ccc(C(=O)Oc2ccc3ccc(=O)oc3c2)cc1OC	4	2	14*	-3	197*	193*
COc1ccc(CCC(=O)NNC(=O)Nc2ccc(OC)c(OC)c2)cc1	-5	1	-1	-1	nt	nt
Nc1c(C(=O)NCCN2CCOCC2)c2nc3ccccc3nc2n1-c1cccc(F)c1	-5	-4	30*	0	-71	-73
CC(=O)Nc1ccc(NC(=O)CSc2nnnn2-c2ccc3c(c2)OCCO3)cc1	-8	1	0	-1	nt	nt
CCCCN1C(=O)CC(C(=O)OCC)=C1C	-5	4	0	-3	nt	nt
CCc1nnc(NC(=O)CSc2nnc(-c3ccco3)n2CCOC)s1	-5	1	0	0	nt	nt
Cc1ccc(C(=O)CCC(=O)NCc2ccc(Cl)cc2)cc1	18	1	0	3	nt	nt
CC(=O)Nc1ccc2c(c1)CCc1ccccc1-2	0	3	1	1	nt	nt
C/C=C/Cn1c(SC)nc2c1c(=O)[nH]c(=O)n2C	-6	3	1	-1	nt	nt
O=C1CCCC2=C1C(c1ccc(O)c(O)c1)Nc1ccc3ccccc3c12 (centres undefined)	1	0	7	-4	nt	nt
C[C@]12c3[nH]c4cc(-c5ccco5)ccc4c3CCN1C(=O)[C@@H](CC(=O)NCC13CC4CC(CC(C4)C1)C3)C[C@@H]2C(=O)N1CCOCC1	28	-1	-12	-7	nt	nt
CC1(CCOCc2ccccc2)NC(=O)NC1=O (centres undefined)	-10	2	0	-1	nt	nt
CC(C)(C)n1nnnc1C(c1ccnc2ccccc12)N1CCN(C/C=C/c2ccccc2)CC1 (centres undefined)	4	nt	1	4	nt	nt
CN1Cc2c(N3CCOCC3)nc3sc(C#N)c(N)c3c2CC1(C)C	-5	4	17*	0	68*	70*
Cc1coc2c(C)c3oc(=O)c(CCC(=O)N[C@H](C(=O)O)C(C)C)c(C)c3cc12	-6	0	16*	-2	8	10*
CCCc1cc(NCCN(C)C)n2c(nc3ccccc32)c1C#N	-4	-1	57*	-2	20*	6.5*	EDANS interf=>70
Cc1cc(C)nc(NC(=O)c2ccc([N+](=O)[O-])o2)n1	-6	2	133*	2	151*	146*
O=c1nc(-c2ccccc2)c2cc(Cl)ccc2[nH]1	-13	1	14*	0	29*	28*
Cc1ccc(C)n1-c1nccc(-c2cccs2)n1	8	2	52*	4	111*	136*
CCc1ccc(OCC(=O)NNC(=O)CNC(=O)c2ccc(Br)o2)cc1	-4	-1	0	0	nt	nt
